A selection: hits, their analogues and other compounds. The true share with any hit is near 8%.
MARV entry inh: blocks Marburg virus binding to or entry into cells; Marburg virus pseudotyped entry inhibition, cell reporter; Potency, µM (top dose mostly 37.8 µM), without a hit: at the top dose activity change, negative = inhibition, usual class: inhibitors; 300,000 compounds, 1.8% hits; AID 540276; calls by dose curve; tested in HEK293 cells; also: potency is read from the fitted curve at half-maximal effect; % is scaled to controls: 0 for no effect and ±100 for the full control effect
HCMV inh: blocks human cytomegalovirus replication; 410,000 compounds, 4.5% hits; HFF cells, HCMV-luciferase reporter, 72 h; hits give low values; activity change, negative = inhibition, % at 57.5 µM; in the data active = activity change below about -60%; inconclusive = no clear call, values can overlap the other calls; inactive = above about -39%; also: % is scaled to controls: 0 for no effect and ±100 for the full control effect
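Cell-based, HFFs, 1000 cells/well, 16 h 37C; cpds in DMSO + HCMV-luc, MOI 1 PFU/cell; 72 h 37C; OneGlo luminescence after 5 min RT; norm. to buffer vs Salinomycin 10uM.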
FMDV antiviral: antivirals against foot and mouth disease virus; FMDV antiviral cell-based qHTS; Potency, µM (top dose mostly 57.9 µM), without a hit: top-dose activity change, negative = inhibition, most hits filed as inhibitors; 410,000 compounds, 1.2% hits; calls by dose curve; tested in HEK293T cells; also: read-out not given here; potency is read from the fitted curve at half-maximal effect; % is scaled to controls: 0 for no effect and ±100 for the full control effect; nearly all actives have a fitted effect of over 45% in size
HCV inhibitor: HCV inhibition; Huh7.5.1 HCVcc-Cre infection, luciferase reporter, 44 h; Potency, µM (series often up to 41.8 µM), for inactives: top-dose activity change, negative = inhibition, usual class: inhibitors; 340,000 compounds, 3.4% hits; AID 651820; active = well fitted inhibition curve with a large enough effect; inconclusive = small, poorly fitted or top-dose-only effect, or another doubt; inactive = no such curve, though single readings can be large or run the other way; also: potency is read from the fitted curve at half-maximal effect; % is scaled to controls: 0 for no effect and ±100 for the full control effect
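Cells (1,000/well) were plated 4 h before compound, then infected with HCVcc-Cre virus (~0.5 moi). After 44 h further culture, infection was read as luciferase luminescence following a 15 min substrate incubation at room temperature.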
Lassa entry inh: blocks Lassa virus binding to or entry into cells | Lassa virus pseudotype entry inhibition, cell reporter | Potency, µM (titrated, usually from 37.9 µM), for inactives: top-dose activity change, negative = inhibition, hits mostly inhibitors | 300,000 compounds, 1.2% hits | AID 540256; calls by dose curve; tested in HEK293 cells; also: potency is read from the fitted curve at half-maximal effect; % is scaled to controls: 0 for no effect and ±100 for the full control effect; nearly all actives have a fitted effect of over 50% in size
SARS PLP yeast: SARS-CoV PLP inhibition in yeast. Potency, µM (doses to about 32.9 µM), for the others: at the highest dose activity, positive = growth rescue, actives largely listed as activators. S. cerevisiae expressing SARS-CoV PLpro, growth rescue. 330,000 compounds, 0.19% hits; calls by dose curve; also: potency is read from the fitted curve at half-maximal effect; 0% is about no effect; nearly all actives have a fitted effect of over 55% in size
* = called active by the depositor; u = inconclusive; x = no result given; + = active, no number; ! = not confirmed by another sample; [ ] = another dose, or the depositor's remark.

SMILES	MARV entry inh	HCMV inh	FMDV antiviral	HCV inhibitor	Lassa entry inh	SARS PLP yeast
COc1ccccc1-c1nnc(C2CCN(C(=O)c3ccc(C)cc3)CC2)o1	u	1	2%	x	4%[46.1 µM]	x
COc1ccc(-c2cc([C@H]3[C@@H]4C=CCC[C@@]4(C)C(=O)N3Cc3ccccc3)ccc2F)cc1OC	x	21	u	10µM*	x	-5%
Cc1ccc(-c2noc(C3CCN(C(=O)Nc4ccc(C#N)cc4)CC3)n2)o1	6%	-84*	-22%	10µM*	u	-5%
S=C(NCCc1ccc(Cl)cc1)NC1CC1	x	-75*	26%	11%	x	1%
Cc1cc(C(=O)N/N=C/c2cc(Br)ccc2OC(=O)c2ccccc2Cl)n[nH]1	10µM*	u	-13%	u	10µM*	0%
COc1ccc(O[C@H]2C=C[C@@H](c3ccccc3)O[C@H]2COC(=O)CCC(C)=NO[C@@H]2O[C@H](COC(C)=O)[C@@H](OC(C)=O)[C@H](OC(C)=O)[C@@H]2OC(C)=O)cc1	-23%[14.2 µM]	x	x	x	x	x
CC1(c2nnc(-c3cccc(Cl)c3)o2)CC(c2cccc([N+](=O)[O-])c2)=NO1 (stereo unspecified)	x	-11	-22%	7.9µM*	x	-13%
CCN(CC)CCC(=O)N1c2ccccc2Sc2ccc(C(F)(F)F)cc21	x	-85*	x	x	x	x
CCC1Nc2ncnc(N3CCN(c4ccccc4)CC3)c2N(Cc2ccc(C)cc2)C1=O (stereo unspecified)	x	14	-14%	2.8µM*	x	1%
Cc1nn(C(C)(C)C)c(OC(=O)c2ccc3c(c2)OCO3)c1Sc1ccccc1	u	114	u	-20%	u	-16%
O=S(=O)(c1ccc(F)cc1)c1nc(-c2ccco2)oc1Nc1ccc(F)cc1	-28%	-74*	7%	u	-10%	-1%
Cc1ccc(CN2CCN(CC3CC4C=CC3C4)CC2)cc1 (stereo unspecified)	u	-8	-26%	7%	u	7%
Cc1cc(C)cc(NC(=O)CSc2oc(-c3ccco3)nc2S(=O)(=O)c2ccccc2)c1	-26%[46.1 µM]	2	-27%	x	u	x
CC1(C)C(=O)CC[C@]2(C)C3C(=O)C=C4[C@H]5C[C@@](C)(C(=O)O)CC[C@]5(C)CC[C@]4(C)[C@]3(C)CC[C@@H]12 (stereo partly specified)	x	13	-16%	18%	x	1%
CCCNC(=O)C(Cc1ccc(C(F)(F)P(=O)(OCC)OCC)cc1)NC(=O)c1ccc(C#N)cc1 (stereo unspecified)	x	26	-3%	-28%	x	-9%
CC(C)CNS(=O)(=O)c1cc(C(=O)OCC(=O)c2ccc3c(c2)OCCO3)c(Cl)cc1Cl	u	-3	u	-18%	u	6%
CCOC(=O)CNC(=O)c1ccc(-c2nn(C)c(=O)c3ccccc23)cc1	11%[46.1 µM]	27	-9%	x	12%[46.1 µM]	x
O=[N+]([O-])c1ccc(Oc2cnc3ccccc3n2)cc1	-2%[46.1 µM]	-63*	17%	-17%	4%	0%
CCCN(CC(=O)Nc1ccc(Cl)cc1Cl)C(=O)/C=C/c1ccco1	u	-66*	4%	u	u	10%
CCOC(=O)[C@]12CCCC=C1N(Cc1ccccc1)C(=O)[C@H](CC(=O)NCc1ccc(OC)c(OC)c1)C2	x	-3	-7%	x	x	x
CCOC(=O)Cn1c2ccccc2c2nc3ccccc3nc21	1%[46.1 µM]	37	-7%	7%	8%	2%
COc1ccc(CN2C(=O)C(C)Nc3ncnc(N4CCOCC4)c32)cc1 (stereo unspecified)	x	-65*	-24%	0%	x	3%
CCOc1ccc2c(c1)c(C(C)=O)c(C)n2-c1ccccc1	0%	u	-20%	11µM*	3%	-8%
COc1ccc(Nc2nc(N)nc(CN3CCc4ccccc4C3)n2)cc1	x	-36	-25%	-8%	x	-1%
CC(C)(C)c1ccc(C(=O)NCC(c2cccs2)S(=O)(=O)c2ccc(F)cc2)cc1 (stereo unspecified)	x	-31	20µM*	x	u	x
SMILES	MARV entry inh	HCMV inh	FMDV antiviral	HCV inhibitor	Lassa entry inh	SARS PLP yeast
OC(CN1CCN(c2ncc(C(F)(F)F)cc2Cl)CC1)c1ccccc1 (stereo unspecified)	x	u	-24%	-25%	x	-3%
O=C1CC(=O)N(CCNc2ncc(C(F)(F)F)cc2Cl)C(=O)N1	6%	27	-15%	11%	-6%	16%
Cc1nccc2c1[nH]c1ccc(Br)cc12	x	-2	-20%	4µM*	x	3%
CC1(c2nnc(-c3ccncc3)o2)CC(c2ccc(Cl)cc2)=NO1 (stereo unspecified)	x	-27	u	11µM*	x	x
Fc1cccc(NC(=S)NNc2c3ccccc3nc3ccccc23)c1	-28%[46.1 µM]	16	u	4.5µM*	u	0%
CCc1ccc(NC(=O)CSc2ccc(-c3sc(C)nc3C)nn2)cc1	x	-39	-21%	11µM*	x	3%
O=[N+]([O-])c1ccc(NC(=S)NCCc2ccccc2)cc1	u	-96*	36%	u	u	-81%
O=S1(=O)N(Cc2ccccc2)CCCN1Cc1ccc(F)cc1Cl	x	+	7%	x	14%[46.1 µM]	x
Cn1ncc(Cl)c1C(=O)Nc1cccc(Cl)c1	12%	3	10%	-2%	u	-23%
O=C(NCCc1cn2ccccc2n1)c1cc(COc2ccc3ncccc3c2)on1	5.6µM*	-76*	11µM*	2.5µM*	-23%	0%
CCN(Cc1ccc(OC)c(COC)c1)CC1CCCN(CCc2cccc(OC)c2)C1 (stereo unspecified)	x	-75*	-30%	7.9µM*	x	-6%
O=[As](O)(O)c1ccc(N=Nc2ccc(O)cc2)cc1	x	-80*	32%	-24%	x	2%
O=[N+]([O-])c1c(Nc2ccccc2O)cc(Cl)c2nonc12	u	-97*	10µM*	11µM*	u	-16%
CC(=O)O[C@H]1[C@@H](O)[C@H](O)[C@H](Oc2c(O)c(C)c3c4c2[C@@H](C)CC[C@@H]4[C@@H](C)C[C@H]3C=C(C)C)O[C@H]1C	x	-97*	0%	u	x	1%
CN(Cc1ccc(C#CCCO)cc1)CC1CCCN(CCc2ccc(Cl)cc2)C1 (stereo unspecified)	x	-7	-17%	-4%	x	-3%
CN(C)C=Nc1c(C(=O)c2ccccc2)sc2nccc(N(C)C)c12	-7%[46.1 µM]	-75*	-9%	u	9%	30%
CCOC(=O)c1c(C)n(-c2ccc(C)cc2)c2ccc(OCC(O)CNCCCO)cc12 (stereo unspecified)	u	-75*	-27%	u	u	0%
Cc1noc(C)c1COc1ccc(C(=O)NCc2cccs2)cc1	u	71	-11%	4%	-20%	-16%
COc1ccc(NS(=O)(=O)c2ccc(C(=O)N3CCC(C)CC3)cc2)cc1	u	-66*	-14%	u	u	1%
COc1cc2c(cc1OC)[C@@H]1O[C@](CCCCN3C(=O)c4ccccc4C3=O)(C2)Oc2cc(C)n(-c3ccccc3)c(=O)c21	7%[14.2 µM]	x	x	x	x	5%[6.58 µM]
Cc1cc(C(=O)N/N=C/c2ccc(OC(=O)c3ccccc3Br)cc2)n[nH]1	u	-29	-1%	-11%	-11%	0%
